About 14,000 (4.5%) of roughly 310,000 compounds showed an effect of 50% or more. Effects have a minus sign here. The full list was thinned out, with strong results kept by preference.
target: human ether-à-go-go-related gene (hERG) potassium channel (human, UniProt Q12809); assay: primary screen, population patch clamp on CHO cells stably expressing hERG; higher = less effect of the substance
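Further: peak tail current of the secondary pulse compared with the same well before compound.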

Chain of human ether-à-go-go-related gene (hERG) potassium channel (Q12809 whole entry, looked up): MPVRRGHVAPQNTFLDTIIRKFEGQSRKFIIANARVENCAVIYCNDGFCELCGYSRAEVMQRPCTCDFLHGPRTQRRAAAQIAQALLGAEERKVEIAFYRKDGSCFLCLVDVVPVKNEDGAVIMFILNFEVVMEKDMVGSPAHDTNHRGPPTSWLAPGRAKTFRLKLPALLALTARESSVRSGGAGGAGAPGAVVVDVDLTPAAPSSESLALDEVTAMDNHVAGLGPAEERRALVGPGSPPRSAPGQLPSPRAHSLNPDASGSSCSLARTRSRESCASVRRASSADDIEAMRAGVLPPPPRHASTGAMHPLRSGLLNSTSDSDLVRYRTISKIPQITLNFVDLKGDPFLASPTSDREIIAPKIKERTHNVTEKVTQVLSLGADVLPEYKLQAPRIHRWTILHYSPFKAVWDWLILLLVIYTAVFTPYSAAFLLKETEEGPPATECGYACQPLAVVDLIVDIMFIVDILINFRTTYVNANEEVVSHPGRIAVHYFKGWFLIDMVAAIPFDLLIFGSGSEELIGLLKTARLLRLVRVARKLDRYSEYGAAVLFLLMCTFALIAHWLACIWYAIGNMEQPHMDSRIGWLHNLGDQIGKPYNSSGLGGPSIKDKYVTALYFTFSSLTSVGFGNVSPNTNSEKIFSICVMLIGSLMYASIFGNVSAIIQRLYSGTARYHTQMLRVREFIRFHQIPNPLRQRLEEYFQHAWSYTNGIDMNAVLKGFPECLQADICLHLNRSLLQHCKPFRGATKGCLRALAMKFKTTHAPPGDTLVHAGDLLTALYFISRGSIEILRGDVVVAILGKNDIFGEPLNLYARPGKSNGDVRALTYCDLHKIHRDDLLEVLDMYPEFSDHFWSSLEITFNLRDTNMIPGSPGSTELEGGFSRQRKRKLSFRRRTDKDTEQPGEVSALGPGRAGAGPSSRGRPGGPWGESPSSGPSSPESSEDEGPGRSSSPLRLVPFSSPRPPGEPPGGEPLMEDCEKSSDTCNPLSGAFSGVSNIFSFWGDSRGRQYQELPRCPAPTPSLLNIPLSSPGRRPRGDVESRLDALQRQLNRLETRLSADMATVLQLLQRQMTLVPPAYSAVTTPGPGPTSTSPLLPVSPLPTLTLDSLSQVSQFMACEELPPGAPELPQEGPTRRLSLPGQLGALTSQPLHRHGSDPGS

Compound | hERG current change (%, negative = inhibition) at 10uM [%]
COc1ccc(NC2CC(=O)NC2=O)cc1 (centres unmarked) | 5.24
O=C(c1cc(-c2ccco2)nc2ccccc12)N1CCN(c2ccc(F)cc2)CC1 | -28.8
COc1ccc(C(CCN2CCCC2)c2c(OC)cc(OC)c3c(-c4ccccc4)cc(=O)oc23)cc1 (centres unmarked) | -52.7
O=C(Cc1csc(NC(=O)c2ccccc2)n1)NO | 8.93
O=C(O)c1ccc(Cl)c(S(=O)(=O)Nc2ccc(OCc3ccccc3)cc2)c1 | 7.79
N#C/C(=C(/O)c1ccc(Cl)cc1)c1nc2ccccc2[nH]1 | 7.3
Cc1nn(CCC#N)c2c1P(=S)(N1CCCC1)OC(c1ccc(F)cc1)=N2 (centres unmarked) | -7.21
O=C(CCOc1ccccc1)Nc1ccnn1C1CCN(Cc2ccccc2)CC1 | -50
COCCC1CCCCN1C(=O)c1cccc(OC2CCN(C3CCCC3)CC2)c1 (centres unmarked) | 17.6
CN(C(=O)/C=C/c1ccccc1)C1CCS(=O)(=O)C1 (centres unmarked) | -0.518
O=C(Cc1ccc([N+](=O)[O-])cc1)N/N=C/c1ccco1 | -15.3
COc1ccc(CCN(C)C2CCCN(C(=O)c3sccc3C)C2)cc1OC (centres unmarked) | -55
COc1ccc(N2CCN(C3CCCN(Cc4ccc(F)cc4Cl)C3)CC2)cc1 (centres unmarked) | -35.2
CC(COc1ccccc1)N1CCC(CO)(CCc2ccccc2)CC1 (centres unmarked) | -80.3
CC(C)CCn1c(CN(C)Cc2ccccc2)nc2c1c(=O)n(C)c(=O)n2C | -43.9
Nc1ccccc1-c1nnc2n1CCCCC2 | 25.8
CC(C)C(CCNC(=O)CC(Cc1ccccc1)c1ccco1)c1ccco1 (centres unmarked) | -20
COc1ccc(OCCNC(=S)Nc2cccc3ccccc23)cc1 | 3.79
COc1ccc(/C=N/c2nc3ccccc3n2CCN2CCCCC2)cc1OC | -14.3
C/C(=N\Nc1nc(-c2ccccn2)nc2ccccc12)c1ccc(F)cc1 | 11
CCOC(=O)c1c(NC(=O)CSc2nnc(-c3ccccc3C)n2C)sc(C(C)=O)c1C | -63
Cc1cc[n+](CC(=O)c2ccc(NC(=O)c3ccccc3)cc2)cc1.[Br-] | 2.6
O=C(NCc1ccc2c(c1)OCO2)c1ccc(CS(=O)Cc2cccc(Cl)c2)o1 (centres unmarked) | -23.6
O=S(=O)(c1ccc(Br)cc1Cl)N1CC[NH+](CCO)CC1.[Cl-] | 3.35

Compound | hERG current change (%, negative = inhibition) at 10uM [%]
Cc1c(C(=O)N2CCN(c3ccccn3)CC2)sc2ncnc(N3CCN(c4ccccc4)CC3)c12 | -32.8
CC(=O)c1ccc(N2CCN(C(=O)Nc3ccc(C)cc3)CC2)cc1 | -4.03
Cc1ccc(NC(=S)N(CCN(C)C)Cc2cccs2)cc1 | -19.3
CNC(=O)c1ccccc1Nc1ccc(SC(F)F)cc1 | -1.62
Cc1ccc(-c2noc(C3CCCN(C(=O)c4ccc(C(C)(C)C)cc4)C3)n2)o1 (centres unmarked) | -19.8
C/C=C/c1ccc(OCC(O)CN(C)Cc2ccc(SC)cc2)c(OC)c1.O=C(O)C(=O)O (centres unmarked) | -71.2
COc1ccc(C2C=C(c3ccccc3)Nc3nc(CCCO)nn32)cc1 (centres unmarked) | -51.8
CCOC(=O)C1(Cc2cccc(OC)c2)CCN(Cc2ccccc2)CC1 | -40.3
COc1ccccc1C(=O)N1CCN(CCNC(=O)C(=O)Nc2ccc(Br)c(C)c2)CC1 | -48.8
Cc1nc(Nc2ccc(Cl)cc2)c2oc3ccccc3c2n1 | 3.95
O=C(Nc1ccccc1F)C1CCN(S(=O)(=O)c2cccnc2)CC1 | 9.24
Cc1ccc(NC(=O)Cn2nnc(C(=O)NCc3ccco3)c2N)c(C)c1 | 3.23
Cc1cc(C)cc(OCC(=O)OCC(=O)N2CCc3ccccc32)c1 | 14.5
CCOC(=O)C1(CCOc2ccccc2)CCN(Cc2cccc3c2OCO3)CC1 | -64.6
O=C(Nc1cccnc1Cl)c1cc2c(s1)-c1ccccc1OC2 | -3.48
CC(NC(=O)c1cc(F)c(F)c(F)c1F)c1ccc(-n2ccnc2)cc1 (centres unmarked) | -65.2
COc1ccc(C(CC(=O)NCc2ccco2)c2ccc(F)cc2)cc1 (centres unmarked) | -22.4
O=C1CN(C(=S)NC(=O)c2ccccc2[N+](=O)[O-])CCN1 | 16.9
CCSC1=C(C#N)C(c2cccc(O)c2)CC(=O)N1 (centres unmarked) | 2.7
O=C(c1cc2ccccc2o1)N1CCN(C/C=C/c2ccccc2)CC1 | -62.2
CN(C)CCCN(C(=O)c1cccs1)c1nc2cc3c(cc2s1)OCO3.Cl | -56.8
Cc1n[nH]c(=O)c2c(NC(=O)CSc3nc4ccccc4c(=O)n3CCCO)oc(C)c12 | -21.2
CSc1ccccc1OCc1cc(C(=O)N2CCC(c3ccncc3)CC2)no1 | -58.5
O=C(COc1cccc2c1CCN(Cc1ccc(Br)cc1)C2=O)NCc1ccco1 | -70.6

Compound | hERG current change (%, negative = inhibition) at 10uM [%]
Clc1cccc(-c2nc(NCCCN3CCOCC3)c3ccccc3n2)c1 | -10.1
COc1ccc(C(=S)N2CCN(C)CC2)cc1Br | -9.51
Cc1cc(C)c(NC(=S)NC(=O)c2c(Cl)c(C)nn2C)c([N+](=O)[O-])c1 | 12.2
COc1ccc(S(=O)(=O)N(C)CC(=O)N2CCN(c3ccc(F)cc3)CC2)cc1OC | -44
COC1c2ccccc2C(=O)N1Cc1ccc(F)cc1 (centres unmarked) | 5.48
Cn1c(CN2CCCCC2)nc2cc(NS(=O)(=O)c3ccc(F)cc3)ccc21 | -54.2
CC(C)Oc1ccc(S(=O)(=O)N2CCCCC2)cc1NC(=O)CN1C(=O)NC2(CCCC2)C1=O | -2.87
COc1ccccc1CCN1CCCC(CN(C)C(=O)CCC(N)=O)C1 (centres unmarked) | 22.5
CCc1cc(=O)oc2c3c(cc(OCC(=O)NCCCn4ccnc4)c12)OC(C)(C)CC3 | -51.1
Cc1csc2ncc(C(=O)NCCC(c3ccccc3)c3ccccc3)c(=O)n12 | -0.968
CCOC(=O)C1CCCN(C(=O)c2ccc(Cl)c(S(=O)(=O)N3CCCCC3)c2)C1 (centres unmarked) | -13.8
CC1(C)Cc2cccc(OCC(=O)N3CCN(S(=O)(=O)c4ccc(F)cc4)CC3)c2O1 | -21.6
COCC(=O)N(C)CC1CCCN(CCc2ccccc2OC)C1 (centres unmarked) | 7.26
COc1ccc(OC)c(NC(=O)Cc2coc3cc(C)cc(C)c23)c1 | 1.9
COc1ccc(C[C@H](N)C(=O)N[C@H]2[C@@H](O)[C@H](n3cnc4c(N(C)C)ncnc43)O[C@@H]2CO)cc1.Cl | -5.25
O=C(Cn1nc(CNc2ccc(Cl)cc2)[n+]2c1CCCCC2)c1ccc(Br)cc1.[Br-] | -61.6
Cc1ccc(-n2c(O)c(/C=N/c3ncc(Br)cc3Br)c(=O)[nH]c2=O)cc1 | 2.79
CC(Oc1ccc2c(-c3ccccc3)cc(=O)oc2c1)C(=O)N1CCC[C@@H]1C(N)=O (some centres unmarked) | 1.14
O=C(Nc1ccc2ccccc2c1)NC1CCS(=O)(=O)C1 (centres unmarked) | 6.88
COc1ccc(C2CC(c3cccs3)=NN2C(=O)CSc2nnc(N)s2)cc1OC (centres unmarked) | -4.6
O=S(=O)(NCc1cccnc1)c1cccc2cccnc12 | 6.44
COc1cc(-c2nc3ccccn3c2NCC2CCCO2)ccc1O (centres unmarked) | -17.9
O=C(CSc1nnc(SCc2ccccc2)s1)N/N=C/C=C\c1ccco1 | 9.17
O=C(NC(NC(=S)Nc1ccccc1)C(Cl)(Cl)Cl)c1cccc(Cl)c1 (centres unmarked) | 7.91

Compound | hERG current change (%, negative = inhibition) at 10uM [%]
Cc1nc2c(-c3ccc(F)cc3)c(C)nn2c(C)c1CCC(=O)Nc1ccccc1F | -10.7
COc1ccc(C(O)c2coc3ccc(O)c(CN(C)C)c23)cc1 (centres unmarked) | -47.9
Cc1c(C(=O)N2CCN(c3ccc([N+](=O)[O-])cc3)CC2)sc2ncn(CC(=O)N3CCOCC3)c(=O)c12 | -62.2
CCN1CCN(c2ccc([N+](=O)[O-])cc2S(=O)(=O)N2CCOCC2)CC1 | -43.9
Cn1c(SCc2ccc(Br)cc2)nnc1-c1ccccn1 | -19.4
COc1ccc(N2CCN(c3oc(COc4ccc(Cl)cc4)nc3C#N)CC2)cc1 | -2.55
CC(C)(C)[C@H]1CCC(=O)N([C@H](CSc2ccccc2)Cc2ccccc2)CC1 | -3.06
Cc1[nH]c2ccc(Cl)cc2c(=O)c1CN1CCCC1 | 1.86
COc1ccc(C(CNC(=O)COc2cc(C)ccc2Cl)N2CCCCC2)cc1 (centres unmarked) | 1.57
O=C(NCc1ccc(Cl)cc1)C1=Cc2cc(Cl)ccc2OC1 | -10.2
O=C1CCN(Cc2cccnc2)CCN1[C@H](CO)c1ccccc1 | 16
O=C(N/N=C/c1cccc(Br)c1)c1ccc(Cn2cc(Br)cn2)o1 | -40.9
COc1ccc(S(=O)(=O)N(CC(=O)NCCCN(C)C)c2ccc(C)cc2)cc1OC | -56.6
CCOc1ccc(CSC(=N)N)cc1[N+](=O)[O-].Cl | -65.5
COc1ccc(NC(=O)C(c2ccccc2)N(C)C(=O)c2cnccn2)cc1 (centres unmarked) | 1.47
Nc1ccccc1-c1nnc(-c2ccc(-c3ccccc3)cc2)o1 | 10.1
O=C(c1ccc(Br)s1)N1CCN(C/C=C/c2ccccc2)CC1 | -40.6
CCn1cc(CN2CCCC(C(=O)Nc3cccc(-c4cc5ccccc5[nH]4)c3)C2)cn1 (centres unmarked) | -6.49
O=C1CCC(C(=O)N(Cc2ccco2)C2(C(=O)NC3CCCC3)CCCCC2)N1 (centres unmarked) | 13.4
N#Cc1c(N)n(-c2cccc(C(=O)O)c2)c2nc3ccccc3nc12 | 14.6
Cc1cc2cc3c(C)cc(=O)oc3c(C)c2o1 | 19.8
COCCNC(=O)COc1ccc(Br)cc1Cl | 10.4
N#CCCn1cc(C=C2C(=O)NC(=O)NC2=O)c(-c2ccccc2)n1 | 25.2

Reference: article PMC4336329 (PLoS ONE, 2015)
